Some test systems named below: SR leukemia; RPMI-8226 leukemia; OVCAR-8 ovarian; OVCAR-5 ovarian; OVCAR-4 ovarian; SK-OV-3 ovarian; IGROV1 ovarian; OVCAR-3 ovarian; NCI/ADR-RES ovarian; HS 578T breast.
What all share (assay): NCI-60 one-dose screen, 48 h (100 = growth as untreated, 0 = no growth, -100 = all killed)
What all share (settings): 10 µM

About 83,000 compounds went through this panel and 20% of them were active in at least one assay; those are over-represented in the sample as a whole.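 Negative percent growth values reflect cell death: -40 means 40% of the cells present at the start died, and -100 means all died.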 Values without a mark were called inactive. The source made the active and inactive calls. The calls were made as follows: active = growth percent below 10; inactive = the rest.

In the case of `C=CCc1cc(Nc2c3ccc(Cl)cc3nc3ccc(OC)cc23)cc(CN(CC)CC)c1O`, the growth with SR leukemia is -20.4% (active); in the experiment on RPMI-8226 leukemia it was -25.7% (active); in the experiment on OVCAR-8 ovarian it was 8.73% (active); in the experiment with OVCAR-5 ovarian, 47.5%; in the experiment on OVCAR-4 ovarian, 9.26% (active); in the experiment on SK-OV-3 ovarian, 1.21% (active). Besides, the results for the growth in the experiment on IGROV1 ovarian, in the experiment with OVCAR-3 ovarian and with NCI/ADR-RES ovarian were 25.5%, 6.47% (active) and 43.9%, respectively.
With `O=C(/C=C/c1nnc2n(Cc3ccccc3)c(=O)c3c4c(sc3n12)CCCC4)c1ccccc1`, the growth was -5.47% (active) in the experiment on SR leukemia; 1.69% (active) in the experiment on RPMI-8226 leukemia; 19.3% in the experiment on OVCAR-8 ovarian; 115% in the experiment on OVCAR-5 ovarian; 112% with OVCAR-4 ovarian; 108% in the experiment with SK-OV-3 ovarian. Besides, the growth in the experiment on OVCAR-3 ovarian is 68.4%; in the experiment on HS 578T breast, 110%; with NCI/ADR-RES ovarian, 85.8%.
For `COCc1cc2c(cc1Br)OCO2`, the growth in the experiment with SR leukemia is 106%; in the experiment on RPMI-8226 leukemia, 95.1%; with OVCAR-8 ovarian, 98.8%; in the experiment on OVCAR-5 ovarian it was 92.5%; in the experiment with OVCAR-4 ovarian it was 111%; in the experiment on SK-OV-3 ovarian it was 95.3%. Further, the growth in the experiment on OVCAR-3 ovarian is 111%; in the experiment with HS 578T breast, 101%; in the experiment with NCI/ADR-RES ovarian, 88.7%.
Regarding `COc1cc(C2C=C(c3ccc(Cl)c(Cl)c3)N=C3SC(C)=CN32)cc(OC)c1OC` (centres undefined), the growth was -11.9% (active) in the experiment on SR leukemia; -16.1% (active) in the experiment on RPMI-8226 leukemia; 73.1% with OVCAR-8 ovarian; 93.2% with OVCAR-5 ovarian; 67.8% in the experiment on OVCAR-4 ovarian; 107% in the experiment on SK-OV-3 ovarian. The growth in the experiment on IGROV1 ovarian was 85.6%; in the experiment with OVCAR-3 ovarian it was 79.8%; with HS 578T breast, 100%; with NCI/ADR-RES ovarian it was 81.3%.
In the case of `COc1ccc2nc(-c3ccccc3)cc(C(C)=O)c2c1`, the growth in the experiment with SR leukemia was 81.6%; with RPMI-8226 leukemia, 94.5%; in the experiment on OVCAR-8 ovarian, 97.3%; in the experiment on OVCAR-5 ovarian it was 92.4%; with OVCAR-4 ovarian it was 103%; in the experiment with SK-OV-3 ovarian, 107%. Besides, the growth with OVCAR-3 ovarian is 115%; with HS 578T breast, 94.3%; with NCI/ADR-RES ovarian, 90.1%.
In the case of `COc1ccc(/C=C2\CCC3C(CCCC34OCCO4)C2=O)cc1` (centres undefined), the growth in the experiment on SR leukemia is 35.5%; in the experiment with RPMI-8226 leukemia, 81.2%; in the experiment with OVCAR-8 ovarian, 97.2%; in the experiment with OVCAR-5 ovarian it was 91.7%; with OVCAR-4 ovarian it was 100%; in the experiment with SK-OV-3 ovarian, 97.1%. The growth is 83% with IGROV1 ovarian, 75% in the experiment on OVCAR-3 ovarian, 106% with HS 578T breast and 75.8% with NCI/ADR-RES ovarian.
Turning to `COc1ccc(-c2nc(-c3nc4ccc(OC)cc4[nH]3)c3ccccn23)cc1`, the growth with SR leukemia is 32.4%; with RPMI-8226 leukemia, 3.21% (active); in the experiment with OVCAR-8 ovarian, 30.8%; in the experiment on OVCAR-5 ovarian, 89.7%; in the experiment on OVCAR-4 ovarian, 50.5%; with SK-OV-3 ovarian, 92.3%. Also, the growth in the experiment with IGROV1 ovarian is 57.2%; in the experiment with OVCAR-3 ovarian, 81.8%; with HS 578T breast it was 80%; in the experiment on NCI/ADR-RES ovarian, 50.9%.
As for `CCc1nn2c(-c3cc(OC)c(OC)c(OC)c3)c(-c3cc(OC)c(OC)c(OC)c3)nc2s1`, the growth in the experiment on SR leukemia is 61.9%; in the experiment on RPMI-8226 leukemia, 71.3%; in the experiment on OVCAR-8 ovarian, 95.6%; with OVCAR-5 ovarian it was 90%; in the experiment with OVCAR-4 ovarian, 72.6%; in the experiment with SK-OV-3 ovarian it was 59.5%. The growth is 88.8% in the experiment with IGROV1 ovarian, 93.4% in the experiment with OVCAR-3 ovarian, 37.1% in the experiment with HS 578T breast and 81.7% in the experiment on NCI/ADR-RES ovarian.
With `O=C1CC(c2cccc(-c3cccnc3)c2)=Nc2ccc(Br)cc2N1`, the growth is 51.1% with SR leukemia; 40.7% in the experiment with RPMI-8226 leukemia; 17.2% in the experiment on OVCAR-8 ovarian; 91.5% in the experiment on OVCAR-5 ovarian; -4.81% (active) with OVCAR-4 ovarian; 46.5% in the experiment with SK-OV-3 ovarian. Also, the growth in the experiment on OVCAR-3 ovarian is 45%; in the experiment on HS 578T breast, 27.9%; in the experiment with NCI/ADR-RES ovarian, 19%.
Take `Cc1cc(O)c(C2=NN(c3ccc(S(N)(=O)=O)cc3)C(c3ccc(N(C)C)cc3)C2)c(C)c1Cl` (centres undefined): the growth is 25.5% in the experiment on SR leukemia; -22.2% (active) with RPMI-8226 leukemia; 75.2% in the experiment with OVCAR-8 ovarian; 96.8% in the experiment with OVCAR-5 ovarian; 58.8% with OVCAR-4 ovarian; 106% in the experiment with SK-OV-3 ovarian. The growth with OVCAR-3 ovarian is 80.3%; with HS 578T breast, 82.5%; with NCI/ADR-RES ovarian, 85.6%.
Turning to `COc1cc(C2c3cc4c(cc3C(O)C(CO)C2CO)OCO4)cc(OC)c1OC` (centres undefined), the growth in the experiment with SR leukemia was 6.26% (active); in the experiment with RPMI-8226 leukemia, 30.1%; in the experiment on OVCAR-8 ovarian, 30%; in the experiment with OVCAR-5 ovarian, 50.9%; in the experiment with OVCAR-4 ovarian it was 51%; with SK-OV-3 ovarian it was 15.9%. Moreover, the growth was 13.9% in the experiment with IGROV1 ovarian, -44.5% (active) with OVCAR-3 ovarian, -8.11% (active) in the experiment on HS 578T breast and 79.2% in the experiment on NCI/ADR-RES ovarian.
As to `CCOC(=O)Cn1nnc(-c2ccc(OCc3ccccc3F)cc2)n1`, the growth in the experiment on SR leukemia is 35.4%; with RPMI-8226 leukemia, 90.8%; in the experiment on OVCAR-8 ovarian, 101%; in the experiment on OVCAR-5 ovarian, 92.6%; with OVCAR-4 ovarian it was 86.4%; in the experiment with SK-OV-3 ovarian, 93.5%. The growth with IGROV1 ovarian was 87.9%; in the experiment on OVCAR-3 ovarian, 100%; in the experiment with HS 578T breast, 81.2%; with NCI/ADR-RES ovarian it was 57%.
For `CC(=O)Nc1nc(C)c(C(=O)NNC=O)s1`, the growth with SR leukemia was 105%; with RPMI-8226 leukemia it was 118%; with OVCAR-8 ovarian it was 102%; with OVCAR-5 ovarian, 108%; in the experiment with OVCAR-4 ovarian, 118%; in the experiment with SK-OV-3 ovarian it was 141%. Further, the growth is 13% in the experiment on IGROV1 ovarian, 98.6% in the experiment with OVCAR-3 ovarian, 77% in the experiment on HS 578T breast and 104% in the experiment on NCI/ADR-RES ovarian.

The values above are taken from PubChem BioAssay (NCI).
